# Experimental data published in the supplement of paper PMC9950053.
# Where a name gives a salt, the structure may show the parent alone.
# Tested on: Danio rerio larvae (5 dpf)
# Assay: startle (activity period 16 minus period 15, 20-s interval sound) minus DMSO control (percentage points); higher = stronger startle response than DMSO larvae
# Settings: 10 µM; exposure time: 3 h pre-incubation + 3 h imaging
# Method: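 Wild-type 5 dpf zebrafish larvae (n=48 per drug, 96-well plates, 28.5 °C) were exposed to Tocris FDA-approved library compounds at 10 µM (0.1% DMSO) for 3 h before and 3 h during imaging. Images were taken every 6 s during visual (moving coloured lines) and acoustic stimuli, and larvae were tracked with the DeepLabCut-based Z-LaP Tracker. Each behavioural measure is the treated-group mean minus the DMSO vehicle control mean (n=844), in percentage points. This mapping covers compounds with 4-character plate codes.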
row,SMILES,startle
1,O=C1CCc2cc(OCCCCc3nnnn3C3CCCCC3)ccc2N1 [Cilostazol],1.37
2,CCCc1nc(C(C)(C)O)c(C(=O)O)n1Cc1ccc(-c2ccccc2-c2nnn[nH]2)cc1 [Olmesartan],8.5
3,Cn1nnc2c(C(N)=O)ncn2c1=O [Temozolomide],2.78
4,Nc1nc2[nH]cc(CCc3ccc(C(=O)N[C@@H](CCC(=O)O)C(=O)O)cc3)c2c(=O)[nH]1 [Pemetrexed],-5.08
5,CC(C)c1ccc2oc3nc(N)c(C(=O)O)cc3c(=O)c2c1 [Amlexanox],2.27
6,CN(CCOc1ccc(NS(C)(=O)=O)cc1)CCc1ccc(NS(C)(=O)=O)cc1 [Dofetilide],0.253
7,COc1cc2nc(N3CCN(C(=O)C4COc5ccccc5O4)CC3)nc(N)c2cc1OC (stereo not given) [Doxazosin mesylate],6.47
8,CC/C(=C(\c1ccccc1)c1ccc(OCCN(C)C)cc1)c1ccccc1 [Tamoxifen citrate],-1.09
9,CC(C)c1nc(CN(C)C(=O)N[C@H](C(=O)N[C@@H](Cc2ccccc2)C[C@H](O)[C@H](Cc2ccccc2)NC(=O)OCc2cncs2)C(C)C)cs1 [Ritonavir],1.44
10,CS(=O)(=O)CCNCc1ccc(-c2ccc3ncnc(Nc4ccc(OCc5cccc(F)c5)c(Cl)c4)c3c2)o1 [Lapatinib],-0.148
11,CN(C)CCC[C@@]1(c2ccc(F)cc2)OCc2cc(C#N)ccc21 [Escitalopram oxalate],-7.28
12,CC(C)c1nc(N(C)S(C)(=O)=O)nc(-c2ccc(F)cc2)c1/C=C/[C@@H](O)C[C@@H](O)CC(=O)O [Rosuvastatin calcium],-0.514
13,CN1CCN2c3ncccc3Cc3ccccc3C2C1 (stereo not given) [Mirtazapine],-6.05
14,NC(=O)c1ncn([C@@H]2O[C@H](CO)[C@@H](O)[C@H]2O)n1 [Ribavirin],2.04
15,CN(CCOc1ccc(CC2SC(=O)NC2=O)cc1)c1ccccn1 (stereo not given) [Rosiglitazone],-1.31
16,CCOC(=O)C1=C(COCCN)NC(C)=C(C(=O)OC)C1c1ccccc1Cl (stereo not given) [Amlodipine besylate],0.141
17,CCOc1ccccc1OCCN[C@H](C)Cc1ccc(OC)c(S(N)(=O)=O)c1 [Tamsulosin hydrochloride],1.92
18,Nc1cccc2c1CN(C1CCC(=O)NC1=O)C2=O (stereo not given) [Lenalidomide],-4.19
19,CN1CCC[C@@H]1Cc1c[nH]c2ccc(CCS(=O)(=O)c3ccccc3)cc12 [Eletriptan hydrobromide],0.814
20,COCCCOc1cc(C[C@@H](C[C@H](N)[C@@H](O)C[C@H](C(=O)NCC(C)(C)C(N)=O)C(C)C)C(C)C)ccc1OC [Aliskiren hemifumarate],0.496

row,SMILES,startle
1,CCCCCCCCc1ccc(CCC(N)(CO)CO)cc1,-6.92
2,C[C@H](Cc1cc2c(c(C(N)=O)c1)N(CCCO)CC2)NCCOc1ccccc1OCC(F)(F)F [Silodosin],2.61
3,Cc1ccc(N(CC2=NCCN2)c2cccc(O)c2)cc1 [Phentolamine Mesylate],-2.8
4,CN/C(=N\CCSCc1nc[nH]c1C)NC#N [Cimetidine],5.75
5,CCCN(CCC)S(=O)(=O)c1ccc(C(=O)O)cc1 [Probenecid],0.405
6,CC[C@H](C)C(=O)O[C@H]1C[C@@H](C)C=C2C=C[C@H](C)[C@H](CC[C@@H]3C[C@@H](O)CC(=O)O3)[C@H]21 [Lovastatin],-1.2
7,N#Cc1ccc(C(c2ccc(C#N)cc2)n2cncn2)cc1 [Letrozole],6.54
8,CC1CNc2c(cccc2S(=O)(=O)N[C@@H](CCCNC(=N)N)C(=O)N2CC[C@@H](C)C[C@@H]2C(=O)O)C1 (stereo not given in full) [Argatroban],2.82
9,C[C@]12CC[C@@H]3c4ccc(O)cc4C[C@@H](CCCCCCCCC[S+]([O-])CCCC(F)(F)C(F)(F)F)[C@H]3[C@@H]1CC[C@@H]2O (stereo not given in full),-0.0663
10,CC(CCc1ccc(O)cc1)NCCc1ccc(O)c(O)c1 (stereo not given) [Dobutamine hydrochloride],-0.893
11,Nc1ncn([C@@H]2O[C@H](CO)[C@@H](O)[C@H]2O)c(=O)n1 [5-Azacytidine],2.79
12,COC(=O)C1=C(C)NC(C)=C(C(=O)OC(C)C)C1c1cccc2nonc12 (stereo not given) [Isradipine],-8.8
13,NC(=O)N1c2ccccc2C=Cc2ccccc21 [Carbamazepine],3.47
14,CCOc1nc2cccc(C(=O)O)c2n1Cc1ccc(-c2ccccc2-c2noc(=O)[nH]2)cc1 [Azilsartan],3.25
15,COc1ccc(Cl)cc1C(=O)NCCc1ccc(S(=O)(=O)NC(=O)NC2CCCCC2)cc1 [Glibenclamide],8.34
16,Brc1c(NC2=NCCN2)ccc2nccnc12,-5.57
17,COC(c1ccccc1)(c1ccccc1)[C@H](Oc1nc(C)cc(C)n1)C(=O)O [Ambrisentan],6.56
18,NS(=O)(=O)c1cc(C(=O)O)c(NCc2ccco2)cc1Cl [Furosemide],-3.94
19,CCOC(=O)c1ncn2c1CN(C)C(=O)c1cc(F)ccc1-2 [Flumazenil],-0.637
20,CC(C)C(=O)OCC(=O)[C@@]12O[C@H](C3CCCCC3)O[C@@H]1C[C@H]1[C@@H]3CCC4=CC(=O)C=C[C@]4(C)[C@H]3[C@@H](O)C[C@@]12C [Ciclesonide],-5.21
